# Screens deposited in PubChem by The Scripps Research Institute Molecular Screening Center.
# A selection: hits, their analogues and other compounds. The true share with any hit is near 4.1%.
# DAX1 inh-1: DAX1 (NR0B1) inhibition, primary screen. HEK293T StAR-luciferase reporter, SF-1/DAX-1 repression relief. inhibition, % at 6.8 µM. actives 1.1% (n = 370,000). AID 652010;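 active means inhibition above the mean over all tested compounds plus 3 SD, cut at about 3.6% in these data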;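 further: 0% = DAX-1 cells with DMSO and 100% = cells lacking DAX-1 with DMSO; higher inhibition means more luminescence from relief of DAX-1 repression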
# hcDAF-12 act: H. contortus DAF-12 activation, primary screen. HEK293 hcDAF-12 lit1-tk-luc reporter, luminescence; 0% DMSO, 100% Δ7-dafachronic acid. activation, % at 6.8 µM. actives 1.4% (n = 370,000);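 active means activation above the mean of all tested compounds plus 3 SD, cut at about 5.5% in these data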;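 further: 100% = response to 3 µM Δ7-dafachronic acid high control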
# ssDAF-12 act: activates DAF-12 receptor from parasite S. stercoralis; actives 1% (n = 370,000); activation, % at 6.8 µM; HEK293 ssDAF-12/GRIP1 lit1-tk-luc reporter, luminescence; % of 3 µM dafachronic acid response;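 active means activation above the mean over all tested compounds plus 3 SD, cut at about 0.9% in these data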;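 further: 0% = DMSO-only wells and 100% = 3 µM delta7-dafachronic acid wells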
# DAX1 inh-2: inhibitors of human orphan nuclear receptor DAX1 (NR0B1); P51843; HEK293 Gal4-DAX1 luciferase reporter, luminescence; inhibition, % at 6.75 µM; actives 0.99% (n = 340,000); AID 504766;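 active means inhibition above the mean over all tested compounds plus 3 SD, cut at about 4.2% in these data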;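 further: 0% = DAX1-transfected cells with DMSO and 100% = empty-vector control cells with DMSO; inhibition shows as a rise in luminescence from relieved DAX1 repression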
# hgDAF12 agonist: agonists of H. glycines DAF-12 nuclear receptor. HEK293 GAL4-hgDAF12 UAS-luciferase reporter, agonist luminescence; normalized to butyrate control. activation, % at 6.8 µM. actives 1.8% (n = 370,000). AID 687014;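 active means activation above a cutoff set at the mean of all screened compounds plus 3 SD, cut at about 10% in these data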;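 further: 0% = DMSO wells and 100% = sodium butyrate wells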
# DAX1 inh confirm: NR0B1 (human) inhibition, confirmation; shares compounds with DAX1 inh-1; HEK293T StAR-promoter luciferase reporter, SF-1/DAX-1 repression; inhibition, % at 6.8 µM; actives 87% (n = 2,400); AID 652134;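 active means inhibition above the average of every tested compound plus 3 SD, cut at about 3.8% in these data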;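 further: 0% = DAX-1 cells with DMSO and 100% = no DAX-1 control cells with DMSO; active compounds raise luminescence by relieving repression of the StAR reporter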
# Target sequence (P51843 whole entry, looked up): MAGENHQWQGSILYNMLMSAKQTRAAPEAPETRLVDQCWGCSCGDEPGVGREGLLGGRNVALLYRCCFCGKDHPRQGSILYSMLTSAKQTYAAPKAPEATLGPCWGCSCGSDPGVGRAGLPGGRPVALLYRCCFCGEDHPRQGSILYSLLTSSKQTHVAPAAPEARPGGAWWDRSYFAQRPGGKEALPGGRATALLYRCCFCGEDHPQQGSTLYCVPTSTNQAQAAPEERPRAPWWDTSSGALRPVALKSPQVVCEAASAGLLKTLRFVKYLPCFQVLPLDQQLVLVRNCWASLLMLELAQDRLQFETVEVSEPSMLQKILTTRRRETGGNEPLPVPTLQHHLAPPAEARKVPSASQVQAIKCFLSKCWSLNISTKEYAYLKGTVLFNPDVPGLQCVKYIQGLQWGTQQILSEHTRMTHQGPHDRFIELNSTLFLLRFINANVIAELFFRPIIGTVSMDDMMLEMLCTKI
# SF1 AF2mut Luc: counter-screen for DAX1 inhibitors: nonselective inhibitors with SF-1 AF2 mutant. shares compounds with DAX1 inh-1. HEK293 StAR-luciferase, luminescence. inhibition, % at 6.8 µM. actives 78% (n = 2,400);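 active means inhibition above the mean of all tested compounds plus 3 SD, cut at about 3% in these data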;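 further: 0% = DAX-1 transfected cells with DMSO and 100% = cells without DAX-1 with DMSO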
# Active calls of the source: *; . = no result shown.
SMILES,DAX1 inh-1,hcDAF-12 act,ssDAF-12 act,DAX1 inh-2,hgDAF12 agonist,DAX1 inh confirm,SF1 AF2mut Luc
COC(=O)[C@]12C[C@H](CC(=O)N3CCCCC3)C(=O)N(Cc3ccc4c(c3)OCO4)C1=C[C@H](COCc1ccccc1)O[C@@H]2C,-2,-2,-1,.,-2,.,.
CC(=O)Nc1nc2c(C)cc(NC(=O)C3CCCCC3)cc2s1,1,0,1,2,1,.,.
CCSc1nnc(NC(=O)C2CCCN(S(=O)(=O)c3cnc[nH]3)C2)s1 (stereo unspecified),1,-1,-1,13*,-1,.,.
COc1ccc(-c2cc(=O)c3cccc(CC(=O)O)c3o2)cc1,0,1,-1,.,0,.,.
CCCn1c(C)cc(C(=O)COC(=O)c2cc(=O)[nH]c3ccccc23)c1C,5.4*,6.5*,1,-1,11*,9.3*,3.1*
O=C(Nc1cccc(-c2ccc(N3CCOCC3)nn2)c1)c1ccccc1,4.7*,2,-1,-1,6,3,2
COC(=O)CC1(c2ccc(OC)cc2)C(=O)c2ccccc2C1=O,0,1,-2,7.1*,0,.,.
Cc1cc(N2CCCN(C)CC2)n2nc(C)nc2n1,0,-1,-1,.,3,.,.
COc1cccc(NC(=O)CN(C)C(=O)C2=COCCO2)c1,3,4,-1,1,1,.,.
O=C(NC(=S)Nc1ccc2ncccc2c1)c1ccccc1,4.8*,3,-1,1,12*,7.7*,5.8*
CCOC(=O)c1csc(NC(=O)c2cccs2)n1,8.7*,4,0,1,10,10*,6.7*
COc1cc(C)ccc1OCc1cc(C(=O)NCc2ccncc2)no1,4.7*,2,0,1,11*,5.3*,3.0*
CCCCCCCCN1C(=O)[C@@H](CC(=O)NCCCN2CCCC2=O)C[C@@]2(C(=O)OC)C1=C[C@H](COCc1ccccc1)O[C@@H]2C,-1,1,-1,.,0,.,.
C/C(=N\NC(=O)c1ccccc1O)c1ccc(NC(=O)Cc2ccccc2)cc1,7.2*,3,0,0,8,6.3*,3.6*
CN(N=O)c1ccc(C=C2C=Cc3ccccc32)cc1,6.3*,7.4*,1.0*,5.0*,11*,12*,6.8*
Cn1cc(C(=O)Nc2ccc3c(c2)CCC3)cn1,2,1,0,2,8,.,.
COC(=O)[C@]12C[C@H](CC(=O)NCc3ccccc3)C(=O)N(Cc3ccc(Cl)cc3Cl)C1=C[C@H](C(C)(C)C)O[C@@H]2C,-1,-2,-1,.,-3,.,.
CCN1CCN(c2ccc(NC(=O)c3cc4ccccc4cc3OC)cc2C)CC1,5.1*,0,-1,1,11*,7.0*,3.1*
O=C(O)c1cccnc1SC1CC(=O)N(c2ccccc2)C1=O (stereo unspecified),0,0,-1,1,0,.,.
CCOC(=O)c1oc2cc(O)c(CC)cc2c(=O)c1-c1cscn1,0,0,0,0,3,.,.
CCCCN(C(=O)C1=COCCO1)c1c(N)n(CCCC)c(=O)[nH]c1=O,1,0,-1,0,1,.,.
CCOc1ccc(-c2cc(C(=O)Nc3ccc(F)cc3)[nH]n2)c(C)c1,7.4*,3,0,.,12*,10*,6.7*
CC(C)(C)c1ccc(S(=O)(=O)N2CCN(C(=O)C(=O)c3cccc(C(F)(F)F)c3)CC2)cc1,1,-1,-1,.,1,.,.
COc1ccc(/C(C)=N/Nc2nccnc2Cl)cc1,5.6*,2,1,-1,8,4.2*,3
CSc1ccc(/C=C/C(=O)NC(=O)c2ccccc2O)cc1,4.9*,4,0,1,13*,8.8*,5.8*
CC(=O)OC1CCC2(C)C(CCC3C4CC=C(C(C)=O)C4(C)OC(=O)CC32)C1 (stereo unspecified),-3,-4,-2,-4,-18,.,.
Cc1cc(-c2n[nH]c(=S)n2N=Cc2ccc(OCc3ccccc3)cc2)n[nH]1,-1,4,0,.,6,.,.
